Measurements published in the supplement of paper PMC6555819.

System: PPARa:RXRa (NR concentration 270 nM, RXRa partner concentration 90 nM)
Test: PBM binding z-score (relative to random genomic background probes); higher = stronger binding; sequences stand for … in GC…GCGATTGACAGCGTAGAATGAAGG
How it was run: (§1)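 Binding z-scores take random background probes as their reference. They come from custom Agilent 4×180K protein-binding microarrays incubated 1 h with ligand-free nuclear receptor dimers, with antibodies against each partner (one per run) detecting binding. Scanned fluorescence was regression-normalized.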

In order of falling PBM binding z-score:
1. CGTCCAAGGTCAAAGGTCAGTGCAGAGATGACGG  7.1
2. CGTCCAAGGTCAAAGGTCAGTCAAGAGATGACGG  7.07
3. CCTTCTGGGCCAAAGGTCATTGATTCCAATGCTC  6.61
4. TATACAGGGTCAAAGGCGAGAGTACGAATGTCGA  6.19
5. AAGACAGGGTCATCGTAGGCCAGAGTACGCACAG  6.02
6. AATACAGGGTCACTAGGCCAGAGTTGGTACGAAT  5.99
7. CGTCCAAGGTCATAGGAGATCAGTGAAGACAGAT  5.4
8. GAGACAGGGTCAAGGCCAGAGTACGCGTATTGAT  5.24
9. CGTCCAAGGTCAATGCTTGGTCAGTGAAAGCATT  4.9
10. CCTTACGGGTCAAGGCTATAGCACGGGTGGTACG  4.88
11. CGAACTAGGTCAAGGACTGTGAATCTCCGCACGC  4.37
12. GTACCAAGGTGAATAGGTCATTGATGAGTAGGCG  3.87
13. AGAATGAGGTTACCGAAGATCAGGGAAACGCTTG  3.81
14. TCTAGTTGGTCACGGAGGTCACTCACGACGGGTA  3.15
15. TCAGAAAGGTGAAGGTAACTCAGGTACGCAGTCG  2.97
16. AGTCACAGTTCACTAGGTAACGTAAGATTCAGCT  2.84
17. GATCGGAGGACAAGGTCAGAGCTTTGTCCGTAGA  2.42
18. AGAATAAGGTTATTAAGATCAGGGAATTGCGGTC  2.42
19. TCATATAGGTAATACAGGTGAAAGTGGGCATCTA  2.33
20. CCTACTGGGCCATTCAGAGTTCATTGATCATATG  2.28
21. CTCGAAAGGTCGGTTGAGGTGTGTATACGGATAA  2.13
22. CTCGAAAGGTCGGTTGAGGCGAGTATACGGATAA  2.11
23. TCTTGTAGATCAATAGAGGTTAAGGAAGTGCGCT  2.08
24. CGAACGAGGGCATGAGTTGATAGCAAATGCCGAT  1.71
25. GCTAGCAGGCCATTTAGGTCACTCAATGACGGGC  1.67
26. TCTTGTAGATCAACAGGAGGTTAAGAATGATCGA  1.41
27. CGAACGAGGGCATGAGTTGATGGCAAATGCCGAT  1.4
28. ATTTCTAGGTAAAGATAGTTCAGTGAATGCAAAT  1.39
29. GCATATAGGTAATACCAGGTGAAAGTCCGATTGT  1.26
30. GGAACGAGGGCATACGAGTTGATAGCATGGCGAT  1.25
31. TCTACTAGTTGATTAGGGCAACCGAAACAGCGGA  0.777
32. CCGACTGGGGCAGAAAGGTAACCATACCATCCGG  0.647
33. TTTTGTAGATCAAGCAGGTTAAGAAAGCCTGAGT  0.567
34. CCTATTAGTCGACCATAAGGGCAACCGAAGCTCG  0.539
35. GCGACTGGGGCCAAGCAGGTTACCATAAGGTTGG  0.516
36. CCAGACAGGTGAGAAGGTAACTCCGCCTCGATTA  0.436
37. ACAGACAGGTGTTGAAGGTAACTCAGGCTATCAT  -0.0786
38. CAGCCTAGGTTAGGGCCAGTATAGGAGGAACGTT  -0.175
39. CGAACTAGGTCTAGGACAGTGAATCTCCGCACGC  -0.176
40. GGAACGATGGCAAGTTGATAGCAGAGTTTGATGG  -0.654

System: PPARg:RXRa (NR concentration 180 nM, RXRa partner concentration 90 nM)
Test: as above
How it was run: as §1

In order of falling PBM binding z-score:
1. CCTTCTGGGCCAAAGGTCATTGATTCCAATGCTC  11.3
2. CGTCCAAGGTCAAAGGTCAGTCAAGAGATGACGG  10.9
3. CGTCCAAGGTCAAAGGTCAGTGCAGAGATGACGG  10.5
4. AATACAGGGTCACTAGGCCAGAGTTGGTACGAAT  8.38
5. TATACAGGGTCAAAGGCGAGAGTACGAATGTCGA  7.72
6. CGAACTAGGTCAAGGACTGTGAATCTCCGCACGC  7.06
7. AAGACAGGGTCATCGTAGGCCAGAGTACGCACAG  5.91
8. CGTCCAAGGTCATAGGAGATCAGTGAAGACAGAT  4.74
9. GAGACAGGGTCAAGGCCAGAGTACGCGTATTGAT  4.71
10. CCTTACGGGTCAAGGCTATAGCACGGGTGGTACG  3.91
11. CGTCCAAGGTCAATGCTTGGTCAGTGAAAGCATT  3.44
12. GTACCAAGGTGAATAGGTCATTGATGAGTAGGCG  3.39
13. AGTCACAGTTCACTAGGTAACGTAAGATTCAGCT  2.96
14. AGAATGAGGTTACCGAAGATCAGGGAAACGCTTG  2.86
15. TCTAGTTGGTCACGGAGGTCACTCACGACGGGTA  2.52
16. TCATATAGGTAATACAGGTGAAAGTGGGCATCTA  2.41
17. TCAGAAAGGTGAAGGTAACTCAGGTACGCAGTCG  1.75
18. CGAACGAGGGCATGAGTTGATAGCAAATGCCGAT  1.35
19. ATTTCTAGGTAAAGATAGTTCAGTGAATGCAAAT  1.3
20. GGAACGAGGGCATACGAGTTGATAGCATGGCGAT  1.28
21. CGAACGAGGGCATGAGTTGATGGCAAATGCCGAT  1.24
22. GCATATAGGTAATACCAGGTGAAAGTCCGATTGT  1.13
23. AGAATAAGGTTATTAAGATCAGGGAATTGCGGTC  1.12
24. GATCGGAGGACAAGGTCAGAGCTTTGTCCGTAGA  1.07
25. CCGACTGGGGCAGAAAGGTAACCATACCATCCGG  1.05
26. CCTACTGGGCCATTCAGAGTTCATTGATCATATG  1.04
27. GCTAGCAGGCCATTTAGGTCACTCAATGACGGGC  0.871
28. CCTATTAGTCGACCATAAGGGCAACCGAAGCTCG  0.531
29. CGAACTAGGTCTAGGACAGTGAATCTCCGCACGC  0.461
30. ACAGACAGGTGTTGAAGGTAACTCAGGCTATCAT  0.432
31. TCTACTAGTTGATTAGGGCAACCGAAACAGCGGA  0.366
32. CCAGACAGGTGAGAAGGTAACTCCGCCTCGATTA  0.351
33. GGAACGATGGCAAGTTGATAGCAGAGTTTGATGG  0.339
34. TCTTGTAGATCAACAGGAGGTTAAGAATGATCGA  0.296
35. CTCGAAAGGTCGGTTGAGGCGAGTATACGGATAA  0.256
36. CAGCCTAGGTTAGGGCCAGTATAGGAGGAACGTT  0.211
37. GCGACTGGGGCCAAGCAGGTTACCATAAGGTTGG  0.164
38. CTCGAAAGGTCGGTTGAGGTGTGTATACGGATAA  0.162
39. TCTTGTAGATCAATAGAGGTTAAGGAAGTGCGCT  0.136
40. TTTTGTAGATCAAGCAGGTTAAGAAAGCCTGAGT  -0.416
